The source made the active and inactive calls. The calls were made as follows: active = hit-call score of the fitted dose curve at least 0.9, where 1 is the maximum; inactive = score below 0.9.
How the values were obtained:
Settings in all cases: mRNA level, 48 h; actives raise or lower the signal
[1] = read-out: Insulin-like growth factor-binding protein 1 (IGFBP1), IGFBP1 (gene 3484); assay: LTEA_HepaRG_IGFBP1: Life Technologies and Expression Analysis (LTEA) Assay for Insulin-like growth factor-binding protein 1 (IGFBP1) using HepaRG (AID 2283508)
Summary of the method: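 HepaRG cells, plated 48 h then switched to serum-free induction medium, exposed in duplicate for 48 h to 8-point half-log series from 100 uM in 0.5% DMSO. mRNA measured by qRT-PCR, normalized to ACTB/GAPDH/POLR2A; bidirectional fit versus DMSO.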

[2] = read-out: Interleukin 6 (IL6), IL6 (gene 3569); assay: LTEA_HepaRG_IL6: Life Technologies and Expression Analysis (LTEA) Assay for Interleukin 6 (IL6) using HepaRG (AID 2283509)
Summary of the method: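 HepaRG cells exposed in duplicate for 48 h to eight half-log concentrations, top 100 uM, in 0.5% DMSO serum-free induction medium. mRNA measured by qRT-PCR, normalized to ACTB, GAPDH and POLR2A. Bidirectional fit versus DMSO.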

[3] = read-out: Interleukin 6 Receptor (IL6R), IL6R (gene 3570); assay: LTEA_HepaRG_IL6R: Life Technologies and Expression Analysis (LTEA) Assay for Interleukin 6 Receptor (IL6R) using HepaRG (AID 2283510);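 as to AC50: TaqMan qRT-PCR signal normalized to ACTB GAPDH and POLR2A housekeeping genes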
Summary of the method: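 Readout is IL6R transcript level by TaqMan qRT-PCR, normalized to three housekeeping genes and fitted bidirectionally against 0.5% DMSO controls. Human HepaRG cells received chemicals for 48 h in serum-free induction medium, highest concentration 100 uM.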

[4] = read-out: Potassium channel subfamily K member 1 (KCNK1), KCNK1 (gene 3775); assay: LTEA_HepaRG_KCNK1: Life Technologies and Expression Analysis (LTEA) Assay for Potassium channel subfamily K member 1 (KCNK1) using HepaRG (AID 2283511)
Summary of the method: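 Differentiated HepaRG cells, 48 h exposure in serum-free induction medium with 0.5% DMSO; 8 concentrations, half-log from 100 uM, duplicate. KCNK1 mRNA by qRT-PCR, normalized to ACTB, GAPDH, POLR2A; bidirectional fit vs DMSO.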

[5] = read-out: Keratin 19 (KRT19), KRT19 (gene 3880); assay: LTEA_HepaRG_KRT19: Life Technologies and Expression Analysis (LTEA) Assay for Keratin 19 (KRT19) using HepaRG (AID 2283512)
Summary of the method: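 Differentiated HepaRG cells in serum-free induction medium, exposed 48 h in duplicate to 8 half-log concentrations up to 100 uM in 0.5% DMSO. KRT19 mRNA by qRT-PCR, normalized to ACTB, GAPDH, POLR2A; bidirectional fit vs DMSO.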

[6] = read-out: JUN Transcription Factor, JUN (gene 3725); assay: LTEA_HepaRG_JUN: Life Technologies and Expression Analysis (LTEA) Assay for JUN Transcription Factor using HepaRG (AID 2283513)
Summary of the method: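 Cells plated 48 h, medium switched to serum-free induction medium, then dosed 48 h (100 uM top, half-log dilutions, 0.5% DMSO). RNA isolated; JUN measured by qRT-PCR against three housekeeping genes; gain or loss fitted relative to DMSO.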

[7] = read-out: Lipase C (LIPC), LIPC (gene 3990); assay: LTEA_HepaRG_LIPC: Life Technologies and Expression Analysis (LTEA) Assay for Lipase C (LIPC) using HepaRG (AID 2283514)
Summary of the method: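 HepaRG cells, 48 h after plating, treated in duplicate for 48 h in serum-free induction medium over 8 half-log concentrations from 100 uM, 0.5% DMSO. LIPC mRNA by TaqMan qRT-PCR normalized to ACTB/GAPDH/POLR2A; bidirectional fit versus DMSO.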

[8] = read-out: Lipoprotein lipase (LPL), LPL (gene 4023); assay: LTEA_HepaRG_LPL: Life Technologies and Expression Analysis (LTEA) Assay for Lipoprotein lipase (LPL) using HepaRG (AID 2283515)
Summary of the method: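 Differentiated HepaRG cells, plated 48 h, then exposed 48 h in serum-free induction medium to 8 concentrations (top 100 uM, half-log steps) in 0.5% DMSO, duplicate. LPL mRNA measured by qRT-PCR, normalized to ACTB, GAPDH and POLR2A.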

[9] = read-out: MicroRNA 122 (MIR122), gene 406906; assay: LTEA_HepaRG_MIR122: Life Technologies and Expression Analysis (LTEA) Assay for MicroRNA 122 (MIR122) using HepaRG (AID 2283516); also: the transcript read is the microRNA miR-122
Summary of the method: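 HepaRG plated 48 h, switched to serum-free induction medium, then treated in duplicate for 48 h (100 uM top, half-log steps, 0.5% DMSO vehicle). RNA isolated, qRT-PCR performed, concentration-response fitted both directions relative to DMSO.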

[10] = read-out: matrix metalloproteinase-10 (MMP10), MMP10 (gene 4319); assay: LTEA_HepaRG_MMP10: Life Technologies and Expression Analysis (LTEA) Assay for matrix metalloproteinase-10 (MMP10) using HepaRG (AID 2283517)
Summary of the method: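 Differentiated HepaRG cells in serum-free induction medium exposed 48 h in duplicate to 8-point half-log series up to 100 uM in 0.5% DMSO. mRNA quantified by qRT-PCR, normalised to ACTB, GAPDH, POLR2A; bidirectional fit versus DMSO.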

MYC, MYC (gene 4609) = assay: LTEA_HepaRG_MYC: Life Technologies and Expression Analysis (LTEA) Assay for MYC using HepaRG (AID 2283518)
Summary of the method: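 Differentiated HepaRG cells exposed 48 h in serum-free induction medium to 8 concentrations (top 100 uM, half-log steps; 0.5% DMSO), duplicate. MYC mRNA measured by Fluidigm qRT-PCR, normalized to ACTB, GAPDH, POLR2A; bidirectional fit versus DMSO.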

[11] = read-out: matrix metalloproteinase-3 (MMP3), MMP3 (gene 4314); assay: LTEA_HepaRG_MMP3: Life Technologies and Expression Analysis (LTEA) Assay for matrix metalloproteinase-3 (MMP3) using HepaRG (AID 2283519)
Summary of the method: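 HepaRG cells (~100,000/well) in serum-free induction medium were dosed in duplicate for 48 h with an 8-point half-log series from 100 uM, 0.5% DMSO. MMP3 mRNA was quantified by Fluidigm TaqMan qRT-PCR, normalized to three housekeeping genes.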

[12] = read-out: Paternally Expressed 10 (PEG10), PEG10 (gene 23089); assay: LTEA_HepaRG_PEG10: Life Technologies and Expression Analysis (LTEA) Assay for Paternally Expressed 10 (PEG10) using HepaRG (AID 2283520)
Summary of the method: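 HepaRG, 48 h post-plating → serum-free induction medium → 48 h chemical exposure (duplicate, 8-pt, max 100 uM, half-log, 0.5% DMSO) → lysis in RLT → TaqMan qRT-PCR for PEG10, ACTB/GAPDH/POLR2A normalisation.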

[13] = read-out: Nuclear factor NF-kappa-B p105 subunit (Homo sapiens) (UniProt P19838); assay: LTEA_HepaRG_NFKB1: Life Technologies and Expression Analysis (LTEA) Assay for Nuclear Factor Kappa B Subunit 1 (NFKB1) using HepaRG (AID 2283521);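 also: TaqMan qRT-PCR transcript normalised to ACTB GAPDH and POLR2A housekeeping genes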
Summary of the method: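 Differentiated human HepaRG cells were exposed for 48 h in serum-free induction medium to eight concentrations (top 100 uM, half-log steps, 0.5% DMSO), in duplicate. NFKB1 mRNA was measured by TaqMan qRT-PCR, normalized to ACTB/GAPDH/POLR2A, and fitted bidirectionally against DMSO.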

[14] = read-out: Protein phosphatase 2A (PPP2R4), PTPA (gene 5524); assay: LTEA_HepaRG_PPP2R4: Life Technologies and Expression Analysis (LTEA) Assay for Protein phosphatase 2A (PPP2R4) using HepaRG (AID 2283522)
Summary of the method: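 Readout is PPP2R4 transcript level by microfluidic qRT-PCR after 48 h chemical treatment of human HepaRG liver cells. Concentrations spanned 100 uM downward in half-log steps; gain or loss of signal was fitted relative to DMSO.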

[15] = read-out: Phosphatase and tensin (PTEN), PTEN (gene 5728); assay: LTEA_HepaRG_PTEN: Life Technologies and Expression Analysis (LTEA) Assay for Phosphatase and tensin (PTEN) using HepaRG (AID 2283523)
Summary of the method: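 HepaRG cells, 48 h after plating, exposed in duplicate for 48 h in serum-free induction medium to 8 half-log concentrations up to 100 uM (0.5% DMSO). PTEN mRNA by qRT-PCR, normalized to ACTB, GAPDH, POLR2A; bidirectional fit versus DMSO.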

[16] = read-out: solute carrier (SLC22A1), SLC22A1 (gene 6580); assay: LTEA_HepaRG_SLC22A1: Life Technologies and Expression Analysis (LTEA) Assay for solute carrier (SLC22A1) using HepaRG (AID 2283524)
Summary of the method: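 Differentiated human HepaRG cells in serum-free induction medium, exposed 48 h in duplicate to 8-point half-log series from 100 µM top in 0.5% DMSO. SLC22A1 mRNA by TaqMan qRT-PCR normalized to ACTB, GAPDH, POLR2A; bidirectional fit versus DMSO.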

[17] = read-out: Pyruvate Dehydrogenase Kinase 4 (PDK4), PDK4 (gene 5166); assay: LTEA_HepaRG_PDK4: Life Technologies and Expression Analysis (LTEA) Assay for Pyruvate Dehydrogenase Kinase 4 (PDK4) using HepaRG (AID 2283525)
Summary of the method: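 HepaRG cells plated 48 h, then switched to serum-free induction medium and exposed in duplicate for 48 h to 8 half-log concentrations from 100 uM in 0.5% DMSO. PDK4 mRNA measured by qRT-PCR, normalized to ACTB, GAPDH and POLR2A; bidirectional fit versus DMSO.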

[18] = read-out: NAD(P)H dehydrogenase [quinone] 1 (NQO1), NQO1 (gene 1728); assay: LTEA_HepaRG_NQO1: Life Technologies and Expression Analysis (LTEA) Assay for NAD(P)H dehydrogenase [quinone] 1 (NQO1) using HepaRG (AID 2283526)
Summary of the method: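 HepaRG, 48 h post-plating → serum-free induction medium → test chemical 48 h (duplicate, 100 uM top, half-log x8, 0.5% DMSO) → RNA isolation → qRT-PCR, ACTB/GAPDH/POLR2A normalization; bidirectional curve fit vs DMSO baseline.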

[19] = read-out: Nuclear factor erythroid 2-related factor 2 (Homo sapiens) (UniProt Q16236); assay: LTEA_HepaRG_NFE2L2: Life Technologies and Expression Analysis (LTEA) Assay for Nuclear factor erythroid 2-related factor 2 (NFE2L2) Transcription Factor using HepaRG (AID 2283527)
Summary of the method: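 Differentiated human HepaRG cells, serum-free induction medium, exposed 48 h in duplicate to eight half-log concentrations up to 100 uM in 0.5% DMSO. NFE2L2 mRNA by Fluidigm TaqMan qRT-PCR, normalised to ACTB, GAPDH, POLR2A; bidirectional change versus DMSO.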

Measured: AC50

Nuclear factor NF-kappa-B p105 subunit (Homo sapiens), sequence (P19838 whole entry, looked up): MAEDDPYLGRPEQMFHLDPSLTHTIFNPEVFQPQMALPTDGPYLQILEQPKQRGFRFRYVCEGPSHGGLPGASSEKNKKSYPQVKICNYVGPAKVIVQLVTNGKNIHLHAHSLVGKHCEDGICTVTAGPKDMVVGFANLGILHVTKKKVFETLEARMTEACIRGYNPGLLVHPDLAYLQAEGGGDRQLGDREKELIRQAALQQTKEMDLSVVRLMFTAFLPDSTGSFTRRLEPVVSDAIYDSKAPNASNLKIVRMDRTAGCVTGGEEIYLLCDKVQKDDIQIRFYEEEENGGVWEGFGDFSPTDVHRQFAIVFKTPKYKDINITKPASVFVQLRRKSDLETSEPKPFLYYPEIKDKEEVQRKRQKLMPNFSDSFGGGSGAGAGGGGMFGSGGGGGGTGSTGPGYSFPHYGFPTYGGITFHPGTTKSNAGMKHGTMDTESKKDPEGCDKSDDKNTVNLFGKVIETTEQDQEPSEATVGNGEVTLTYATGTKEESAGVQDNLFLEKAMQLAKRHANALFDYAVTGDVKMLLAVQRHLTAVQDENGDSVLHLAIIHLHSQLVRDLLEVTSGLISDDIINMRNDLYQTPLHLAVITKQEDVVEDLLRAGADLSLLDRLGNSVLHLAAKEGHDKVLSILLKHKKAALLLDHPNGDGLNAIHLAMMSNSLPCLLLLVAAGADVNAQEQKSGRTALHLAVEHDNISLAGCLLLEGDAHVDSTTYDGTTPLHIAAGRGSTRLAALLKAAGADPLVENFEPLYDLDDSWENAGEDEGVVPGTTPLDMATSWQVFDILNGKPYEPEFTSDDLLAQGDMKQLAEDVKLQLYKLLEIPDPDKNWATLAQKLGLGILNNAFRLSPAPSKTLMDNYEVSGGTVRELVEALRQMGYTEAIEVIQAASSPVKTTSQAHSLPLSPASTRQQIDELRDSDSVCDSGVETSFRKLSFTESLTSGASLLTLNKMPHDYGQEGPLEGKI
Nuclear factor erythroid 2-related factor 2 (Homo sapiens), sequence (Q16236 whole entry, looked up): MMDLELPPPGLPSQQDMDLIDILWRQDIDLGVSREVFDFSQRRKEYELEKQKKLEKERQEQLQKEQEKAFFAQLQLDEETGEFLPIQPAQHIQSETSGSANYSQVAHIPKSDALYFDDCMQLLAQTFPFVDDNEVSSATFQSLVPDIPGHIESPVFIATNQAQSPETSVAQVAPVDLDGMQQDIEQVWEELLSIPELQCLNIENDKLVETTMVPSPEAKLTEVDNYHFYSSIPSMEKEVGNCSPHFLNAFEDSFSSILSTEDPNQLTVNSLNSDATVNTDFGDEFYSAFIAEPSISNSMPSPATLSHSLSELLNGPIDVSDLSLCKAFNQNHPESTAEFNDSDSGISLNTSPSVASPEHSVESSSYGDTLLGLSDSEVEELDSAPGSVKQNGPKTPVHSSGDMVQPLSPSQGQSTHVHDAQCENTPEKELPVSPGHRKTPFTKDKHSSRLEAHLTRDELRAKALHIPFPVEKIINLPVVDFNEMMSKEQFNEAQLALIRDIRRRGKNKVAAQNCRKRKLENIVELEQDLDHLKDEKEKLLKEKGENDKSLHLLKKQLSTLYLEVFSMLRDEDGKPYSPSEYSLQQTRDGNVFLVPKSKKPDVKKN

O=C1C2(Cl)C3(Cl)C4(Cl)C(Cl)(Cl)C5(Cl)C3(Cl)C1(Cl)C5(Cl)C24Cl (centres undefined)
inactive: [4] | [7] | [11] | [13] | [15] | [18]
active: [1] 84 µM | [2] 91.7 µM | [3] 90.8 µM | [5] 93.5 µM | [6] 91.1 µM | [8] 91.9 µM | [9] 93.8 µM | [10] 88.8 µM | MYC, MYC (gene 4609) 24.9 µM | [12] 93.4 µM | [14] 15.8 µM | [16] 19.3 µM | [17] 92.7 µM | [19] 92.1 µM

CC12CC1(C)C(=O)N(c1cc(Cl)cc(Cl)c1)C2=O (centres undefined)
active: [12] 10.3 µM | [16] 11.2 µM | [17] 16.2 µM
inactive: all other assays above

CC(C)(C)CC(C)(C)c1ccc(O)cc1
active: [5] 25.9 µM
not listed: [1]
inactive: all other assays above

CC(C)(c1ccccc1)c1ccc(O)c(C(C)(C)c2ccccc2)c1
active: [7] 61.7 µM | [9] 78 µM | MYC, MYC (gene 4609) 50 µM | [16] 65.4 µM | [19] 50 µM
inactive: all other assays above

Reference: PubChem BioAssay (EPA / NIEHS)
